Assay outcomes deposited in PubChem BioAssay by several laboratories.
Compounds with a hit are over-represented: about 0.98% of the library has one in this group of screens.
EBV gp42 inh = inhibitors of Epstein-Barr virus glycoprotein 42; Q1HVG2; Fluorescence polarization binding assay, mP read-out; inhibition, % (tested at 21.74 µM); 0.42% of 220,000 active; AID 1085; in the data active = inhibition above about 50%
LANA DNA inh = blocks KSHV LANA C-terminal domain binding to DNA | MBP-C-LANA/FAM-LBS DNA binding, fluorescence polarization | inhibition, % at 9 µM | 0.078% of 340,000 active | AID 504423;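 active = highest replicate inhibition at or above 60% at 9 µM, even if other replicates fall short; inactive = all replicates below 60% inhibition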
eLon inh = inhibitors of E. coli Lon protease; P0A9M0; purified E. coli Lon protease, fluorescence polarization; inhibition, % at 7.94 µM; 0.42% of 360,000 active; in the data active = inhibition above about 13%, passing the limit was not always enough
Target sequence (P0A9M0 whole entry, looked up): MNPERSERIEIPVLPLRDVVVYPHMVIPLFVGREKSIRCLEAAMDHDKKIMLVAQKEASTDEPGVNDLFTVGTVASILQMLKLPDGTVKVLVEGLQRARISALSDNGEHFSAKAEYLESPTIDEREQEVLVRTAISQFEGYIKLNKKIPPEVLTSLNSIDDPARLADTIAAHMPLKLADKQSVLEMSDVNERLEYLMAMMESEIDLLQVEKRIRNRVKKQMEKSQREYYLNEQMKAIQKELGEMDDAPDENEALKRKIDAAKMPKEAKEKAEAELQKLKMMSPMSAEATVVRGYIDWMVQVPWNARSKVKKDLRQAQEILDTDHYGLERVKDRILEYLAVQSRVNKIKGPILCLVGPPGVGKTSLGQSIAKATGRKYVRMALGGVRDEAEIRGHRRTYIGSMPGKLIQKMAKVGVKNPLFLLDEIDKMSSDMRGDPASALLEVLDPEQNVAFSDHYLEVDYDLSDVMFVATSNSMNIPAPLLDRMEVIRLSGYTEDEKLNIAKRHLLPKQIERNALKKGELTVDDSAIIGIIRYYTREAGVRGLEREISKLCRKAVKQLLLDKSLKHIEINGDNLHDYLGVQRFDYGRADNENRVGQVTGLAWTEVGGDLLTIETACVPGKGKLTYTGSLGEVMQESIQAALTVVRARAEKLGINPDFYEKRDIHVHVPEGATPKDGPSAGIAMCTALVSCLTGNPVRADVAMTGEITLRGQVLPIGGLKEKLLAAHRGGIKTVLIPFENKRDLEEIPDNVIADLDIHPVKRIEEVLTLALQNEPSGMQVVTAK
RTF Ca sens inh = cardiac RTF calcium desensitization; 0.12% of 340,000 active; IANBD-labeled cardiac RTF, Ca2+ fluorescence; P19429+P45379; inhibition, % at 7.15 µM;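 active = inhibition above the mean inhibition of all tested compounds plus 3 SD, cut at about 17% in these data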;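 note: assay run at fixed EC70 calcium of 1.6 mM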
Keap1-Nrf2 PPI = Keap1-Nrf2 (human) interaction inhibition; Q14145; Keap1 Kelch-Nrf2 peptide fluorescence polarization, 1536-well; inhibition, % at 9.4 µM; 0.15% of 340,000 active; in the data active = inhibition above about 12%; inconclusive = no clear call, values can overlap the other calls; inactive = below about 7.3%;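 note: human Keap1 Kelch domain with fluorescein labeled Nrf2 9mer peptide probe; higher means more block of Keap1 binding to Nrf2 peptide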
RTF Ca sens act = increases calcium sensitivity of human cardiac regulated thin filaments; P19429+P45379; IANBD-labeled TnC RTF fluorescence at EC20 calcium; 0% EC20 calcium, 100% full calcium; activation, % at 7.2 µM; 0.24% of 340,000 active; AID 493008;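 active = activation above the mean over all tested compounds plus 3 SD, cut at about 30% in these data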;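 note: rise in fluorescence read as greater calcium sensitivity of cardiac thin filaments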
E coli Lon conf = E. coli Lon inhibition confirmation. purified E. coli Lon, fluorescence polarization. 31% of 1,400 active. shares compounds with eLon inh. inhibition, % at 7.94 µM; in the data active = inhibition above about 16%
Of the large screens only hits and unclear results are named; the others gave an inactive call (follow-up assays come after a bar, where shown).

Cc1ccc(C(=O)Nn2c(O)c(C=C3N=c4ccccc4=N3)sc2=S)cc1	EBV gp42 inh 61, eLon inh 26 | E coli Lon conf 33
C=C(C)c1cccc(C(C)(C)NC(=O)Nc2ccc(OC)nc2)c1	eLon inh 45.9 (no result: EBV gp42 inh) | E coli Lon conf 18.2
CC1CCN(C(=O)C(=O)c2cn(CC(=O)N3CCCCCC3)c3ccccc23)CC1	none (no result: EBV gp42 inh)
COc1ccc(/C=C2\SC(=N)N(c3nccs3)C2=O)cc1OC	none
O=C(N/N=C/c1ccc(-c2ccc(S(=O)(=O)Nc3ncccn3)cc2)o1)c1cc2ccccc2cc1O	eLon inh 26 | E coli Lon conf 30
Cn1c(=O)c(NC2CCCCC2)c2c3c(cccc31)C(=O)c1ccccc1-2	EBV gp42 inh 139, eLon inh 118, Keap1-Nrf2 PPI 53, RTF Ca sens act 369 | E coli Lon conf inactive
Cc1ccc(N2CCN(c3ccc(NCc4nc5ccccc5n4C)cc3)CC2)cc1	eLon inh 44.5 | E coli Lon conf inactive
O=C(NC12CC3CC(CC(C3)C1)C2)c1cc([N+](=O)[O-])ccc1N1CCOCC1	eLon inh 19.4 | E coli Lon conf inactive
Cc1cccc(C(=O)Nc2cccc3cccnc23)c1	none (no result: EBV gp42 inh)
COCCCn1c(=NC(=O)c2ccncc2)c(C#N)cc2c(=O)n3cccc(C)c3nc21	eLon inh 38 | E coli Lon conf 22
O=C1N=c2ccccc2=C1c1sc(=S)n(NC(=O)c2cccc(O)c2)c1O	none
Cc1cc2cc(CNC(=O)c3ccc(C)c([N+](=O)[O-])c3)ccc2[nH]1	eLon inh 22 | E coli Lon conf inactive
COC(=O)N/N=C\c1cc2c(cc1Br)OCO2	eLon inh 18.4 | E coli Lon conf inactive
c1cc(-c2ccoc2)n2ccnc2c1	eLon inh 73 (no result: EBV gp42 inh, LANA DNA inh, RTF Ca sens inh, Keap1-Nrf2 PPI, RTF Ca sens act) | E coli Lon conf inactive
Cc1ccc(NC(=O)CSc2nnc(-c3ccncc3)n2C)cc1C	eLon inh 33 | E coli Lon conf inactive
c1ccc(Nc2ccccc2Nc2ccccn2)nc1	eLon inh 33 | E coli Lon conf inactive
COc1cccc2c1C(=O)c1c(O)c3c(c(O)c1C2=O)CC(O)(C(C)=O)CC3OC1CC(O)C(O)C(C)O1 (configuration not stated)	LANA DNA inh 110, eLon inh active, Keap1-Nrf2 PPI 20, RTF Ca sens act 223 (no result: EBV gp42 inh) | E coli Lon conf active
CCCCCC(=O)N1C[C@@H](n2cc(C3CC3)nn2)[C@H](O)C[C@@H]1c1ccccc1	none (no result: EBV gp42 inh, LANA DNA inh, RTF Ca sens inh, Keap1-Nrf2 PPI, RTF Ca sens act)
CCn1nnc(C(=O)O)c1C(=O)O	eLon inh 15.9 | E coli Lon conf inactive
c1ccc2c(C3OCC4(CCCCC4)CO3)cccc2c1	none (no result: EBV gp42 inh, LANA DNA inh, RTF Ca sens inh, Keap1-Nrf2 PPI, RTF Ca sens act)
CCOC(=O)C1CCN(C(=O)C2CCN(c3nn4c(=O)cc(C)nc4s3)CC2)CC1	none (no result: EBV gp42 inh)
COc1ccc(-n2nc(C(=O)NCC(=O)N(C)Cc3ccccc3)c3ccccc3c2=O)cc1OC	none (no result: EBV gp42 inh)
Cn1c(=O)cc2c3c(c(N4CCCCC4)ccc31)C(=O)c1ccccc1-2	EBV gp42 inh 74, eLon inh active (no result: LANA DNA inh, RTF Ca sens inh, Keap1-Nrf2 PPI, RTF Ca sens act) | E coli Lon conf 73
CC(=O)n1nc(-c2ccc(C)cc2)nc1NCc1ccc(F)cc1	eLon inh 18 | E coli Lon conf inactive
COC(=O)[C@H](C)NC(=O)NCCC1=CCCCC1	eLon inh 24 | E coli Lon conf inactive
COc1ccc(NS(=O)(=O)c2cc(NC(=O)CCc3ccc(OC)c(OC)c3)ccc2N2CCOCC2)cc1	none (no result: EBV gp42 inh)
CC(=NNC(=O)c1ccncc1)c1ccccc1O	none (no result: EBV gp42 inh)
O=C(COC(=O)/C=C/c1ccccc1[N+](=O)[O-])NCc1ccco1	none (no result: EBV gp42 inh)
NC(=O)c1c(NC(=O)c2c(F)cccc2F)sc2c1CCN(Cc1ccccc1)C2	none (no result: EBV gp42 inh)
CC(OC(=O)C1CC1)C(=O)Nc1cccc(S(=O)(=O)N2CCOCC2)c1 (configuration not stated)	none (no result: EBV gp42 inh)
CSc1ncccc1C(=O)N1CCN(S(=O)(=O)c2ccc(C)cc2)CC1	eLon inh 17 (no result: EBV gp42 inh) | E coli Lon conf inactive
O=C(c1ccco1)[C@@H]1[C@@H]2C(=O)N(c3ccccc3)C(=O)[C@@H]2C2c3ccccc3C=CN21 (some centres not stated)	eLon inh 24 (no result: EBV gp42 inh) | E coli Lon conf 33
CC(C)(C)OC(=O)NC(Cc1ccccc1)C(=O)N1CCC(C(=O)NCC(=O)Nc2ccc(F)cc2)CC1 (configuration not stated)	eLon inh 22 (no result: EBV gp42 inh) | E coli Lon conf 43
COc1cccc(CN(C)C(=O)c2cc(-c3ccc(OC)c(OC)c3)nc3ccccc23)c1	eLon inh 20 (no result: EBV gp42 inh) | E coli Lon conf inactive
c1ccc(C2(Cn3ccc4ccccc43)OCCO2)cc1	eLon inh 25 | E coli Lon conf inactive
O=c1[nH][nH]c2cc([N+](=O)[O-])ccc12	none (no result: EBV gp42 inh)
O=C(COc1ccccc1Br)Nc1ccc(S(=O)(=O)N2CCCC2)cc1	none (no result: EBV gp42 inh)
CCOc1ccc(/C(O)=C2/C(=O)C(=O)N(c3ccccn3)C2c2ccc(Cl)cc2)c(C)c1 (configuration not stated)	none (no result: EBV gp42 inh)
CC(C)CCCNc1nc(N2CCOCC2)nc(N2CCOCC2)n1	eLon inh 84 | E coli Lon conf inactive
C[C@H](O)[C@@H]1C(=O)N2CCc3ccc(N4CCN(C)CC4)cc3[C@@H]2C[C@@H]1N(C)C(=O)c1cccnc1	none (no result: EBV gp42 inh, LANA DNA inh, RTF Ca sens inh, Keap1-Nrf2 PPI, RTF Ca sens act)
CCCCn1c(N)c(Br)c(=O)[nH]c1=O	none
CC(=O)N1c2ccc(S(=O)(=O)N3CCC(C(=O)Nc4cccc(C(F)(F)F)c4)CC3)cc2CC1C (configuration not stated)	eLon inh 28 (no result: EBV gp42 inh) | E coli Lon conf inactive
CC1CCN(C(=O)C2CCN(c3ncnc4c3nc3n4CCCCC3)CC2)CC1	eLon inh 20.4 (no result: EBV gp42 inh) | E coli Lon conf inactive
O=C(NCC1CCCCC1)c1cc([N+](=O)[O-])ccc1N1CCOCC1	none
O=[N+]([O-])c1ccc(-c2ccc(C=Nc3cccc4ccccc34)o2)cc1	none
Cc1ccc(N2C(=O)[C@@H]3[C@H](C2=O)C2c4ccccc4C=CN2[C@@H]3C(=O)c2ccco2)c(C)c1 (some centres not stated)	none (no result: EBV gp42 inh)
COc1cccc(NC(=O)C2CCN(S(=O)(=O)c3ccc4c(c3)CC(C)N4C(C)=O)CC2)c1 (configuration not stated)	none (no result: EBV gp42 inh)
O=C(COC(=O)CNC(=O)c1ccccc1)NCc1ccc2c(c1)OCO2	none (no result: EBV gp42 inh)
O=C1N=C(N2C=CC(=C3C=CNC=C3)C=C2)/C(=C/N=NC(=O)c2ccccc2O)S1	eLon inh 40 (no result: EBV gp42 inh) | E coli Lon conf 41
COc1ccccc1CCNC(=O)C(=O)NCC1OCCN1S(=O)(=O)c1ccc(Cl)cc1 (configuration not stated)	eLon inh 16 (no result: EBV gp42 inh) | E coli Lon conf inactive
Cc1ccc(C=Nc2cccnc2N)cc1	eLon inh active | E coli Lon conf inactive
